Shown are actives, neighbours in structure and some others; about 7.8% of the full set was active somewhere.
sEH activator = soluble epoxide hydrolase activators, primary screen, biochemical, human sEH; Bifunctional epoxide hydrolase 2 (Homo sapiens), P34913; activation, % at 2 µM; purified human sEH enzymatic activity, activator screen; actives 0.04% (n = 91,000); in the data active = activation above about 37%
sEH inhibitor = soluble epoxide hydrolase inhibitors, primary screen, biochemical, human sEH | Bifunctional epoxide hydrolase 2 (Homo sapiens), P34913 | recombinant human sEH enzymatic activity assay | actives 0.34% (n = 91,000) | inhibition, % at 2 µM; in the data active = inhibition above about 80%
Cav32 inh = Cav3.2 calcium influx blockers – cell-based, Fluo-4 calcium fluorescence, FDSS, MLSMR library, primary screen; Voltage-dependent T-type calcium channel subunit alpha-1H (Homo sapiens), O95180; B-score at 10 µM; actives 4% (n = 100,000); Cav3.2-expressing cells; active compounds read low; AID 449739, 2010;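 active = single-dose well whose peak fluorescence ratio is a statistical outlier from its plate by either plate-standardised score or position-corrected B-score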
PostGolgi yeast = phenotypic screen on post-Golgi transport, primary screen; post-Golgi transport phenotypic cell assay; inhibition, % at 10 µM; actives 0.9% (n = 98,000);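 also: yeast cells grown in 1536-well plates; yeast grown about 18 h at 30C before absorbance read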
PostGolgi ctrl = growth inhibition of yeast control strain, primary screen, counter-screen for post-Golgi transport modulator project | efflux-deficient yeast background strain, growth absorbance A615, 16 h | inhibition, % at 10 µM | actives 5% (n = 98,000) | AID 738, 2007
* marks the source's active call; other numbers are inactive results. Rule as the data show it, unless noted: active = inhibition above about 30%; inactive = the rest.

Results for CCN(CC(=O)Nc1ccc([N+](=O)[O-])cc1OC)c1ccccc1 ?
sEH activator: 0; sEH inhibitor: 2; Cav32 inh: -1.3; PostGolgi yeast: -2; PostGolgi ctrl: 11

Results for COC(=O)c1ccccc1NC(=O)c1cccc(NC(=O)c2ccc(Br)o2)c1C ?
sEH activator: -6; sEH inhibitor: 7; Cav32 inh: -5*; PostGolgi yeast: 17; PostGolgi ctrl: 15

What do the screens show for `CCNCCNC(=O)c1c(O)c2ccccc2n(CC)c1=O`?
Cav32 inh: 0.81; PostGolgi yeast: 0; PostGolgi ctrl: 41*

Results for CCCCNC(=O)c1sc(=S)n(-c2ccccc2OC)c1N ?
sEH activator: 12; sEH inhibitor: -12; Cav32 inh: 0.18; PostGolgi yeast: -4; PostGolgi ctrl: 1

What do the screens show for `CCCCOc1ccc(C(=O)NCc2ccccn2)cc1`?
sEH activator: -7; sEH inhibitor: 10; Cav32 inh: 0.068; PostGolgi yeast: -4; PostGolgi ctrl: 35*

How did Nc1c(C(=O)NCc2ccc3c(c2)OCO3)c2nc3ccccc3nc2n1CCCN1CCOCC1 do in these assays?
Cav32 inh: -0.85; PostGolgi yeast: 21; PostGolgi ctrl: 15

Results for Cc1ccnc(N2C(=O)OC(C)(C)C2(C)O)c1 (centres undefined) ?
Cav32 inh: 0.23; PostGolgi yeast: 3; PostGolgi ctrl: 8

Results for COc1c(C(CC(C)C)OC(C)=O)ccc2c1C(=O)OCc1cc(C)cc(O)c1O2 (centres undefined) ?
Cav32 inh: -3.8*

Results for Cn1c(=O)[nH]c(=O)c2c1nc(N1CCC(Cc3ccccc3)CC1)n2Cc1ccccc1 ?
sEH activator: 22; sEH inhibitor: -20; Cav32 inh: -0.79; PostGolgi yeast: 19; PostGolgi ctrl: 2

What do the screens show for `O=c1oc2ccccc2n1CSc1nc2ccccc2s1`?
Cav32 inh: -4.1*; PostGolgi yeast: -10; PostGolgi ctrl: 18

Results for CCN(CC)c1ccc2c(c1)OC(N)=C(C#N)C2c1cccnc1 (centres undefined) ?
Cav32 inh: -11*; PostGolgi yeast: 11; PostGolgi ctrl: 17

Results for COc1ccc(NC(=O)c2ccc(Cl)c(S(=O)(=O)N3CCc4ccccc4C3)c2)cn1 ?
Cav32 inh: -3.3; PostGolgi yeast: -2; PostGolgi ctrl: 45*

Results for O=[N+]([O-])c1ccc2nc(-c3ccccc3)n(OCc3ccc(Cl)cc3)c2c1 ?
sEH activator: -2; sEH inhibitor: 1; Cav32 inh: -4.5*; PostGolgi yeast: -3; PostGolgi ctrl: 16

Results for CCOc1ccc(OCCSc2nnnn2-c2ccccc2)cc1 ?
sEH activator: 2; sEH inhibitor: 0; Cav32 inh: -2.6; PostGolgi yeast: -5; PostGolgi ctrl: 20

Results for COc1ccc(OC)c(S(=O)(=O)N2CCC(C(=O)NCc3ccccc3)CC2)c1 ?
sEH activator: -23; sEH inhibitor: 22; Cav32 inh: 1.2; PostGolgi yeast: 4; PostGolgi ctrl: 15

How did O=C(Nc1ccc(Cl)c(C(F)(F)F)c1)c1ccco1 do in these assays?
sEH activator: -23; sEH inhibitor: 23; Cav32 inh: -5.8*; PostGolgi yeast: 0; PostGolgi ctrl: 22

How did Cc1ccccc1Nc1nc(Nc2ccccc2C)nc(SC2=NCCS2)n1 do in these assays?
sEH activator: -2; sEH inhibitor: 4; Cav32 inh: -4.6*; PostGolgi yeast: -1; PostGolgi ctrl: 23

How did N#Cc1ccccc1NC(=O)Nc1cccc(Cl)c1 do in these assays?
sEH activator: 3; sEH inhibitor: -1; PostGolgi yeast: 3; PostGolgi ctrl: -1

What do the screens show for `O=C(NCCC1=CCCCC1)c1ccc(Cl)c(S(=O)(=O)N2CCOCC2)c1`?
sEH activator: -94; sEH inhibitor: 94*; Cav32 inh: -0.0027; PostGolgi yeast: -5; PostGolgi ctrl: 9

How did CN(C)C(=O)CSc1nnc(C23CC4CC(CC(C4)C2)C3)o1 do in these assays?
sEH activator: -2; sEH inhibitor: 3; Cav32 inh: 0.6; PostGolgi yeast: 4; PostGolgi ctrl: 15

Results for CCOC(=O)NC1(C(F)(F)F)C(=O)N(Cc2ccccc2)C2=C1C(=O)CC(C)(C)C2 (centres undefined) ?
sEH activator: -2; sEH inhibitor: 4; Cav32 inh: 3.2; PostGolgi yeast: 8; PostGolgi ctrl: 13

Results for c1ccc(-c2nc(CSc3n[nH]c(-c4cccs4)n3)cs2)cc1 ?
Cav32 inh: -5.1; PostGolgi yeast: -1; PostGolgi ctrl: 34*

Results for CCOC(=O)Cn1c(=NC(=O)CSC(C)=O)sc2cc(OC)ccc21 ?
sEH activator: 2; sEH inhibitor: 0; Cav32 inh: -10*; PostGolgi yeast: 1; PostGolgi ctrl: 0

Results for CS(=O)(=O)N(CCc1ccccc1)CC(N)=O ?
sEH activator: 1; sEH inhibitor: -2; Cav32 inh: 0.56; PostGolgi yeast: -4; PostGolgi ctrl: 7

How did Cc1cc(NC(=O)COC(=O)CSCc2ccc(Cl)c(Cl)c2)no1 do in these assays?
sEH activator: -9; sEH inhibitor: 8; Cav32 inh: -0.53; PostGolgi yeast: -3; PostGolgi ctrl: 8

What do the screens show for `O=C(c1cccc(COc2cccc3ccccc23)c1)N1CCCC1`?
sEH activator: -4; sEH inhibitor: 5; Cav32 inh: -3.8

What do the screens show for `Cc1c(C(=O)NCc2ccccc2)oc2ccc(S(=O)(=O)N3CCCC3)cc12`?
sEH activator: 8; sEH inhibitor: -6; PostGolgi yeast: -6; PostGolgi ctrl: 7

What do the screens show for `O=C(NCCSc1c[nH]c2ccccc12)c1ccc(Br)o1`?
sEH activator: -10; sEH inhibitor: 10; Cav32 inh: -5*; PostGolgi yeast: 0; PostGolgi ctrl: 18

What do the screens show for `CC(C)(C)NC(=O)NC(=O)COC(=O)c1cc(=O)[nH]c2ccccc12`?
sEH activator: -7; sEH inhibitor: 9; Cav32 inh: -0.0015; PostGolgi yeast: -24; PostGolgi ctrl: 8

What do the screens show for `Cc1ccccc1Cn1c(C(=O)OC(C)C)cc2c1ccn2C`?
sEH activator: 3; sEH inhibitor: -1; Cav32 inh: -0.84; PostGolgi yeast: -15; PostGolgi ctrl: 15

What do the screens show for `CC(=O)C[C@H]1c2ccccc2S(=O)(=O)N1c1ccccc1`?
Cav32 inh: 0.73

What do the screens show for `COc1cccc(OCc2nnc(SCC(=O)NCc3ccco3)n2CCc2ccccc2)c1`?
sEH activator: -5; sEH inhibitor: 3; Cav32 inh: -7.6*; PostGolgi yeast: 2; PostGolgi ctrl: 7

Results for O=S(=O)(c1ccc2oc3ccccc3c2c1)N1CCCC1 ?
sEH activator: 2; sEH inhibitor: -2; Cav32 inh: -0.59

How did CCOCCCNC(=O)C(c1ccc(Cl)cc1)N1CCN(c2ccccc2)CC1 (centres undefined) do in these assays?
sEH activator: 6; sEH inhibitor: -2; Cav32 inh: -1.4; PostGolgi yeast: 5; PostGolgi ctrl: 31*

Source: PubChem (several laboratories)
